Among the data in PubChem BioAssay AID686970 (National Center for Advancing Translational Sciences (NCATS), 2013) are Potency values, retold here.

Structures are written as SMILES. Screen size: about 360,000 compounds; about 6,000 (1.7%) were called active. Another 8% or so got no clear call; they are omitted. Calls follow the shape of the dose curve; as a rule, active = well fitted cell-killing curve with a large enough effect; inconclusive = small, poorly fitted or top-dose-only effect, or effect the other way; inactive = flat fitted curve, though single readings scatter. The entries come from a sample that favours actives as a whole. A call without a number means that no potency is given here.
Potency is read from the fitted curve at half-maximal effect.

The experiment can be described thus: qHTS for induction of synthetic lethality in tumor cells producing 2HG: qHTS for the HT-1080-NT fibrosarcoma cell line.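 Also: NT is the 2HG producing partner of a matched IDH1 knockdown line; nearly all actives have a fitted effect of over 55% in size.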 The settings on record: HT-1080-NT fibrosarcoma viability, CellTiter-Glo ATP luminescence, 48 h; series mostly up to 46.1 µM. The essentials: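 Read-out is CellTiter-Glo luminescence after 10 minutes at room temperature, following 48 hours' compound treatment of HT-1080-NT cells (750 cells/well, RPMI, 5% FBS, 37 degrees C).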
In general terms: In qHTS, concentration-response curves come from the screen itself.
As to `Cc1ccc(C)c(NC(=O)c2ccc3nccnc3c2)c1`, the Potency entry was “inactive”.

As for `CCC(C(=O)OCC(=O)Nc1ccccc1-c1ccccc1)c1ccccc1` (stereo not drawn), the Potency entry is “inactive”.

As for `C#CCNC(=O)C[C@@H]1C[C@@]2(C(=O)OCC)CCCC=C2N(Cc2ccco2)C1=O`, the Potency entry is “inactive”.

Consider `CC(=O)C1=CCC(c2ccccc2)N(S(=O)(=O)c2ccc(C)cc2)C1` (stereo not drawn), for which the Potency result was “inactive”.

Take `COc1ccc(CCNS(=O)(=O)c2cccc3cccnc23)cc1OC`: the Potency result was “inactive”.

On to `COC(=O)c1sc(NC(=S)NC(=O)c2ccc(C)cc2)nc1C`, for which the Potency entry was “inactive”.

Regarding `Cc1nnsc1S(=O)(=O)Cc1ccccc1Cl`, the Potency entry is “inactive”.

Turning to `COc1cc(C)c(CN2CCN(C(=O)CCC(=O)c3ccc(C)s3)CC2)cc1OC`, the Potency result is “inactive”.

In the case of `COc1cc(NC(=O)C2=C(C)OCCS2)c(Cl)cc1C(=O)NCCCN1CCCC(C)C1` (stereo not drawn), the Potency result is “inactive”.

Take `Nc1nc(NCC2CCCO2)nc(Nc2ccccc2F)c1[N+](=O)[O-]` (stereo not drawn): the Potency result is “inactive”.

On to `O=C1CC[C@@H](C(=O)N2CSC[C@@H]2C(=O)Nc2ccc(C(F)(F)F)cc2)N1`, for which the Potency entry was “inactive”.

On to `COc1ccc([C@H]2CC(=O)C[C@@H](CCn3cc(CC4CCCC4)nn3)O2)cc1`, for which the Potency result was “inactive”.

Consider `O=C(Nc1ccc(Cl)cc1)C1Cc2c(-c3ccc4c(c3)OCO4)ccnc2O1` (stereo not drawn), for which the Potency result was “inactive”.

For the compound `COc1cc(C(=O)N2CCOC23CCN(Cc2ccccc2)CC3)cc(OC)c1OC`, the Potency result is “inactive”.

For the compound `COc1cccc(/C=N/NC(=O)c2[nH]nc3c2CCc2ccccc2-3)c1O`, the Potency is 2.59 µM (active).

As for `O=C(Nc1ccc(Cl)c(C(F)(F)F)c1)C1Cc2c(-c3ccccc3Oc3ccccc3)ccnc2O1` (stereo not drawn), the Potency entry is “inactive”.

With `O=C1c2ccccc2-c2ccccc2NC1O` (stereo not drawn), the Potency result was “inactive”.

For `COc1ccccc1NC(=O)C1=C(C)Nc2nc3ccccc3n2C1c1cccs1` (stereo not drawn), the Potency is 7.31 µM (active).

With `CN(Cc1ccccc1)C(=O)[C@@H]1CCCN1C(=O)[C@@H]1CCCN1C(=O)c1c(F)cccc1F`, the Potency result was “inactive”.

Regarding `CCC(C(=O)NCc1ccccc1)n1c(Cc2cc(F)cc(F)c2)nc2ccccc21` (stereo not drawn), the Potency result was “inactive”.

`O=C(CNC(=O)N1CC(=O)Nc2ccccc21)Nc1ccc(Br)cc1F`: the Potency result is “inactive”.

As to `CN1OC[C@@H]2CN(S(=O)(=O)c3cccc4ccccc34)[C@H](c3ccc(N4CCCCC4)cc3)C[C@@H]21`, the Potency result is “inactive”.

Turning to `Cc1cc(C)nc(S/C=C/C(=O)c2ccccc2)n1`, the Potency is 5.17 µM (active).

As to `Cc1ccnc(SC2CC(=O)N(c3ccccc3)C2=O)n1` (stereo not drawn), the Potency result is “inactive”.

As to `C[C@H](CO)N1C[C@H](C)[C@H](CN(C)C(=O)c2ccncc2)OCc2ccccc2-c2c(n(C)c3ccccc23)C1=O`, the Potency result was “inactive”.

For `C[C@@H](NC(=O)OC(C)(C)C)c1nnc(S(=O)(=O)Cc2ccccc2)o1`, the Potency was 16.4 µM (active).

Regarding `O=C(NCC(O)c1nc2ccccc2[nH]1)c1ccc(Br)cc1` (stereo not drawn), the Potency result is “inactive”.

With `O=C(Nc1cccc(C(F)(F)F)c1)c1ccc(N2CCNCC2)c([N+](=O)[O-])c1`, the Potency was 16.4 µM (active).
